The whole screen tested about 340,000 compounds, of which about 12,000 (3.5%) were called active. About 18% were inconclusive and are not listed. Calls follow the shape of the dose curve; as a rule, active = well fitted inhibition curve with a large enough effect; inconclusive = small, poorly fitted or top-dose-only effect, or another doubt; inactive = no such curve, though single readings can be large or run the other way. Shown is part of a subset that was picked to be rich in actives. Entries that show only a call come without a potency. Non-standard residues stand in square brackets, D forms with d. Residues, ends and D or L forms follow the SMILES beside them. ξ: configuration not given here. Ac5c = NC1(C(=O)O)CCCC1; ξS = NC(CO)C(=O)O
Assay: qHTS Assay for Inhibitors of Hepatitis C Virus (HCV)
Settings: Huh7.5.1 HCVcc-Cre infection, luciferase reporter, 44 h; series mostly up to 41.8 µM
How it was run: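 Infectious HCV cell culture screen: compound-treated cells (1,000/well, pre-plated 4 h) are infected with HCVcc-Cre at roughly 0.5 moi and grown 44 h. Infection is quantified by luciferase signal after 15 min substrate incubation at room temperature.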
Potency is read from the fitted curve at half-maximal effect.

SMILES	Potency
COC(=O)C1=C(c2ccccc2OCc2ccccc2)C[C@@H]2CC[C@H]1N2C(=O)NCc1ccc(OC)cc1	11.2 µM (active)
CC(Oc1cccc(Cl)c1)C(=O)Nc1ccc(S(=O)(=O)Nc2ncccn2)cc1 (configuration not stated)	inactive
COc1cc(C(=O)NCc2nnc(SCC(=O)c3ccc(Cl)cc3)o2)cc(OC)c1OC	inactive
CCOc1cc(-c2cc(-c3ccc(NC(C)=O)cc3)nc(N)c2C#N)ccc1O	11.2 µM (active)
COc1cc2cc(C(=O)N/N=C/c3cccc(OC)c3OC)[nH]c2cc1OC	inactive
CS(=O)(=O)c1ccc(C(=O)NNC(=O)c2cccs2)cc1	inactive
CCOc1ccc(N2CC(C(=O)NCCN3C(=O)S/C(=C\c4cccnc4)C3=O)CC2=O)cc1 (configuration not stated)	inactive
CCN(CC)CCCNC(=O)Cn1cnc2sc(C)c(S(=O)(=O)N3CCN(c4ncccn4)CC3)c2c1=O	inactive
O=C1/C(=C/c2ccc3c(c2)OCO3)CCC/C1=C\c1ccc2c(c1)OCO2	inactive
COc1ccc([C@H]2CC(=O)C=C(/C=C/c3ccccc3)C2)cc1	inactive
N#CC1(NC(=O)COC(=O)Cc2n[nH]c(=O)c3ccccc23)CCCCC1	inactive
CC1(C)CC2CC(C)(CN2c2ncnc3ccc(Br)cc23)C1 (configuration not stated)	10 µM (active)
O=C(c1cn(-c2ccccc2)nc1-c1cccnc1)N1CCN(S(=O)(=O)c2ccccc2F)CC1	inactive
COc1ccc(OC)c(S(=O)(=O)Nc2c(C)nn(C)c2C)c1	inactive
O=C1C=C(c2ccnc3cc(Cl)ccc23)C[C@@H](c2ccc3c(c2)OCO3)C1	3.16 µM (active)
CCCCCCCCCCCCn1ccc(=N)cc1	0.501 µM (active)
Nc1nnc(SCC(=O)NCC(=O)Nc2ccc(F)c(F)c2F)s1	inactive
CCN1CCN(CCCCOc2ccccc2F)CC1	inactive
CCn1cc(/C=C2/SC(=S)NC2=O)c(C)n1	inactive
O=S1(=O)CSCS(=O)(=O)C1	inactive
COc1ccc(S(=O)(=O)N2CCN(CC(=O)N3CCOCC3)CC2)cc1OC	inactive
CCN1CC(CN(C)Cc2nc(-c3ccc(Cl)cc3)no2)CC1=O (configuration not stated)	11.2 µM (active)
CC(C)(C)CC(C)(C)NCC(O)COCCOc1ccc(Br)cc1 (configuration not stated)	6.31 µM (active)
CCOc1ccc(CCNC(=O)COC(=O)C2CCN(S(=O)(=O)c3ccccc3)CC2)cc1OCC	inactive
COc1cccc(/C=N\NC(=O)C2=NNC(=O)C2C)c1O (configuration not stated)	inactive
CCc1cccc(NC(=S)N(CCN(C)C)C2CCN(C(C)C)CC2)c1	8.91 µM (active)

SMILES	Potency
CCCCCN1CC(O)=C(c2ccccc2)C1=N	inactive
CN1CCN(CCCCOc2cccc3ccccc23)CC1	10 µM (active)
Cc1cccc(NS(=O)(=O)c2ccc(C)c(C(=O)NCc3cccnc3)c2)c1	inactive
c1ccc2cc(CCCc3cc4ccccc4cn3)ncc2c1	inactive
CCCCCNC(=O)Cc1ccc(OC)cc1	inactive
COC(=O)C1=C(c2ccc(F)cc2OCc2ccccc2)C[C@@H]2CC[C@H]1N2C(=O)NCc1ccc2[nH]ccc2c1	inactive
CCOC(=O)c1ccccc1NC(=O)CSc1nc2c(sc(=S)n2CC)c(=O)[nH]1	inactive
Cc1nc(-c2ccc(F)cc2)c(CC(=O)N(C)CC(=O)Nc2c(C)cccc2C)s1	inactive
COCCN(C(=S)Nc1ccccc1OC)C1CCN(C(C)C)CC1	inactive
Cc1cccc(NC(=S)N(CCN(C)C)C(C)c2ccco2)c1 (configuration not stated)	inactive
CC(=O)Nc1ccc(C(=O)Nc2cc(S(=O)(=O)N3CCOCC3)ccc2N2CCOCC2)cc1	inactive
Cc1nn(-c2ncccn2)c2c1C(=O)CC(C)(C)C2Br (configuration not stated)	inactive
CN(Cc1ccccn1)Cc1nc(-c2ccc(Cl)cc2)no1	inactive
CCOc1cc(-c2cc(-c3ccc(OC)cc3)nc(N)c2C#N)ccc1O	inactive
Cc1cccc(-c2ncc(CN3CCC(CO)(CCCc4ccccc4)CC3)cn2)c1	10 µM (active)
COc1ccc(-c2nnc(SC(C)C(=O)NC3CC3)o2)cc1 (configuration not stated)	inactive
COCCCNC(=O)CC1C[C@H](C(=O)N2CCCCC2)[C@@]2(CCc3ccccc3)c3[nH]c4ccccc4c3CCN2C1=O (some centres not stated)	inactive
N#Cc1ccccc1S(=O)(=O)N1CCN(C(=O)c2cc(-c3ccccc3)nn2-c2ccccc2)CC1	11.2 µM (active)
COc1ccc2c(c1)O/C(=C\c1ccccc1O)C2=O	inactive
CC1CCN(Cc2nc(-c3ccc(Cl)cc3)no2)CC1	inactive
COc1ccc(C(=O)N2CC3(C)CC2CC(C)(C)C3)cc1OC (configuration not stated)	inactive
NC1=NOC(=O)C1C1CCCCC1 (configuration not stated)	inactive
COc1ccccc1/C=N/Nc1nc(C)c(C(C)=O)s1	inactive
COc1cccc(/C=N/Nc2ccc(S(=O)(=O)Nc3ccccc3C(=O)O)cc2[N+](=O)[O-])c1O	inactive
CCOC(=O)C(CO)NC(=O)C1(NC(C)=O)CCCC1 (configuration not stated) (Ac-[Ac5c]-[ξS]-OEt)	inactive
COc1ccc(OCC(O)CNCCNc2nccc(C(F)(F)F)n2)cc1 (configuration not stated)	inactive

SMILES	Potency
COc1ccccc1OCCCCCCN1CCN(C)CC1	inactive
Cc1nn(C)cc1/C=C1\CCC/C(=C\c2cn(C)nc2C)C1=O	10 µM (active)
O=C(NCCN1C(=O)S/C(=C\c2cccnc2)C1=O)c1cccc(OC(F)F)c1	inactive
O=C(/C=C/c1ccco1)Nc1ccc(Oc2ccccc2)cc1	14.1 µM (active)
Cc1nc(Cl)cc(N/N=C/c2ccccc2)n1	inactive
O=C(/C=C/c1ccco1)Nc1cccc(-c2nc3ccccc3[nH]2)c1	inactive
CC(Oc1ccc(Br)cc1)C(=O)NC1CCCCCC1 (configuration not stated)	inactive
Cc1ccc2c(O)c(Cc3ccccc3)c(=O)[nH]c2n1	inactive
COC(=O)C1=C(c2cccc(OCc3ccccc3)c2)C[C@@H]2CC[C@H]1N2C(=O)NNCc1ccccc1	inactive
Cc1cc(OCCCC(=O)NCCN2C(=O)S/C(=C\c3cccnc3)C2=O)ccc1Cl	10 µM (active)
CCOC(=O)C(C)N(c1ccccc1Cl)S(C)(=O)=O (configuration not stated)	inactive
N#Cc1ccccc1S(=O)(=O)N1CCN(Cc2c(O)ccc3ccccc23)CC1	inactive
CC(=O)N(O)CCCCCNC(=O)CCC(=O)N(O)CCCCCNC(=O)CCC(=O)N(O)CCCCCNC(=O)CCC(=O)O	inactive
COc1ccccc1CNC(=O)COn1nnc2ccc(S(=O)(=O)N3CCOCC3)cc21	inactive
CC(=O)c1cccc(CN2CCC(CO)(Cc3ccccc3)CC2)c1	inactive
CCC(=O)Nc1ccc(C(=O)CSc2nnc(CNc3ccc(Cl)cc3)o2)cc1OC	5.01 µM (active)
O=C(c1ccncc1)N1CCN(S(=O)(=O)c2cc(C(F)(F)F)cc(C(F)(F)F)c2)CC1	inactive
Cc1nnc(NC(=O)/C=C/c2ccco2)s1	inactive
Cc1ccc(CNC(=O)COC(=O)C2CCC2)cc1	inactive
COc1ccc(/C=N/NC(=O)c2cccc(C(F)(F)F)c2)cc1	inactive
CCOc1ccc2[nH]c(C(=O)N/N=C/c3cccc(OC)c3OC)cc2c1	12.6 µM (active)
COc1ccccc1/C=N\Nc1cc(C)nc(-n2nc(C)cc2C)n1	3.16 µM (active)
O=C(Nc1cccc(Br)c1)C1CC(=O)N(C2CCCC2)C1 (configuration not stated)	inactive
O=C1C=C(c2cccc(Cl)c2)C[C@@H](c2ccc(F)cc2)C1	inactive
COc1ccccc1CNC(=O)COC(=O)c1sc(C)nc1C	inactive
CCN(CC)CCNC(=O)c1sc2ncn(CC(=O)Nc3ccc(C)c(Cl)c3)c(=O)c2c1C	8.91 µM (active)

SMILES	Potency
Oc1ccc(CN2CCN(c3ncccn3)CC2)cc1	inactive
O=C(O)c1ccccc1/C=N/Nc1ccc(S(=O)(=O)Nc2ccc(Cl)cc2)cc1[N+](=O)[O-]	inactive
COc1ccccc1C(=O)N1CC2(C)CC1CC(C)(C)C2 (configuration not stated)	inactive
CCOC(=O)CSc1nnc(CNc2ccc(F)cc2)o1	inactive
N#CC1=C(N)Oc2cc(N)ccc2C1c1ccccc1 (configuration not stated)	inactive
Cc1cc(O)c(Sc2ccccc2)c(=O)o1	inactive
O=C(COC(=O)c1cccnc1Cl)Nc1ccc(S(=O)(=O)N2CCOCC2)cc1	inactive
OCC1(CCc2ccccc2)CCN(Cc2ccc3nsnc3c2)CC1	inactive
Cc1cc(C)c(C=NNc2nc3c([nH]2)c(=O)n(C)c(=O)n3C)c(C)c1	inactive
O=C(COC(=O)c1cccnc1Cl)NC12CC3CC(CC(C3)C1)C2	inactive
O=C(N=C1SC2CS(=O)(=O)CC2N1c1ccccc1)c1ccccc1 (configuration not stated)	inactive
O=C(CN1CCOCC1)Nc1cccc([N+](=O)[O-])c1	inactive
COc1cccc(/C=N/Nc2cc(C)nc(-c3ccccc3O)n2)c1O	12.6 µM (active)
CCN(C(=O)CSc1nnnn1-c1ccc(OC)cc1)C1CCS(=O)(=O)C1 (configuration not stated)	inactive
O=C1C=C(c2cccc(Cl)c2O)C[C@@H](c2ccc(F)cc2)C1	inactive
CCN(CC)CCNC(=O)Cn1cnc2sc(C)c(S(=O)(=O)N3CCOCC3)c2c1=O	inactive
COCCN(Cc1ccccc1)C(=O)Cc1ccc(S(=O)(=O)N2CCOCC2)s1	inactive
Oc1c(CN2CCN(c3ccc(F)cc3)CC2)cc(Cl)c2cccnc12	3.55 µM (active)
CC1(c2ccc(Cl)cc2Cl)NC(=O)N(CC(=O)Nc2cccnc2Cl)C1=O (configuration not stated)	inactive
C#CCOCCOCCOCCNc1nc(N2CCN(C(=O)[C@H](CCCN=C(N)N)n3cc(C(N)[C@@H](C)CC)nn3)CC2)nc(N2CCN(C(=O)[C@H](CO)n3cc([C@@H](N)C(C)C)nn3)CC2)n1 (some centres not stated)	inactive
Oc1cc2c(cc1CN1CCN(c3ccccc3)CC1)OCO2	inactive
CC(=O)Nc1ccc(-c2cn3cccnc3n2)cc1	inactive
O=c1oc2ccc(C#CC3(O)CCCCC3)cc2cc1-n1cc(-c2ccsc2)nn1	inactive
O=C(Nc1ncccc1O)c1ccc(C(=O)c2ccccc2)cc1	inactive

— PubChem BioAssay AID651820 (National Center for Advancing Translational Sciences (NCATS), 2012)
